Test results as given in PubChem BioAssay (NCI).
Compounds without any hit were thinned out: in the full panel of roughly 83,000, 20% have a hit.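 In brief: 96-well plates, 48 h treatment, single concentration, percent growth endpoint.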 Values without a mark were called inactive. Active and inactive are the calls of the source. How the source made its calls: active means growth percent below 10; inactive means the rest.

Assays:
Assay in all cases: NCI-60 one-dose screen, 48 h (100 = growth as untreated, 0 = no growth, -100 = all killed)
Details in all cases: 10 µM unless noted
NCI-H23 lung = system: NCI-H23 lung
NCI-H226 lung = system: NCI-H226 lung
NCI-H322M lung = system: NCI-H322M lung
HOP-62 NSCLC = system: HOP-62 NSCLC
NCI-H460 lung = system: NCI-H460 lung
HOP-92 NSCLC = system: HOP-92 NSCLC
NCI-H522 lung = system: NCI-H522 lung
A549/ATCC NSCLC = system: A549/ATCC NSCLC
786-0 renal = system: 786-0 renal
COLO 205 colon = system: COLO 205 colon
DU-145 prostate = system: DU-145 prostate
K-562 leukemia = system: K-562 leukemia
MDA-MB-231 breast = system: MDA-MB-231 breast
RXF 393 renal = system: RXF 393 renal
SF-268 CNS = system: SF-268 CNS
SF-295 CNS = system: SF-295 CNS
SF-539 CNS = system: SF-539 CNS
UACC-257 melanoma = system: UACC-257 melanoma
M14 melanoma = system: M14 melanoma
MALME-3M melanoma = system: MALME-3M melanoma

| SMILES | growth (NCI-H23 lung) | growth (NCI-H226 lung) | growth (NCI-H322M lung) | growth (HOP-62 NSCLC) | growth (NCI-H460 lung) | growth (HOP-92 NSCLC) | growth (NCI-H522 lung) | growth (A549/ATCC NSCLC) | growth (786-0 renal) | growth (COLO 205 colon) | growth (DU-145 prostate) | growth (K-562 leukemia) | growth (MDA-MB-231 breast) | growth (RXF 393 renal) | growth (SF-268 CNS) | growth (SF-295 CNS) | growth (SF-539 CNS) | growth (UACC-257 melanoma) | growth (M14 melanoma) | growth (MALME-3M melanoma) |
| --- | --- | --- | --- | --- | --- | --- | --- | --- | --- | --- | --- | --- | --- | --- | --- | --- | --- | --- | --- | --- |
| Fc1cccc(-c2[nH]nc3nc(Nc4cccnc4)sc23)c1 | 43.3% | 70.8% | 65.1% | 55.4% | 21.2% | 86.4% | 16% | 37.8% | 53.6% | 15.7% | 29.4% | 21% | 78.2% | 44.5% | 60.6% | 27.4% | 24% | 72.4% | 45.5% | – |
| C(=C\c1c[nH]c2ccccc12)/c1ccc2ccccc2n1 | 91.3% | 76.5% | 77.5% | 89.6% | 79.7% | 61.3% | 53.8% | 63.3% | 77.8% | 84.4% | 92.7% | 51.9% | 56.4% | 92.1% | 71.4% | 81.4% | 87.9% | 90.2% | 82.2% | – |
| Cn1cc(-c2csc(-c3cn(C(=O)OC(C)(C)C)c4ccccc34)n2)c2cccnc21 | 70.4% | 91.4% | 103% | 73.7% | 60.7% | 57.1% | -8.18% (active) | 52.9% | 76.6% | 64.8% | 92.7% | 23.3% | 65.4% | 80.1% | 81.6% | 48.2% | 71.4% | 82.9% | 54.8% | – |
| Cc1ccc2c(c1)c(-c1nc(-c3c[nH]c4ncccc34)cs1)cn2C | 71.9% | 88.9% | 73.1% | 105% | 56.8% | 83.8% | 70.5% | 87.8% | 83% | 112% | 115% | 81% | 75.7% | 97.4% | 128% | 101% | 92% | 115% | 101% | – |
| Cn1c2c(c3ccc(Cl)cc31)-n1cccc1C2=O | 95.2% | 99.3% | 85.4% | 107% | 92.9% | 81.8% | 71.3% | 75.1% | 80.9% | 90.4% | 88.6% | 107% | 87.5% | 91.8% | 92.3% | 105% | 94.7% | 106% | 109% | – |
| S=c1[nH]nc2ccccn12 | 104% | 122% | 105% | 102% | 109% | 100% | 82.3% | 106% | 112% | 118% | 114% | 92.6% | 103% | 119% | 117% | 108% | 99.1% | 108% | 108% | – |
| Cn1cc(-c2nc(-c3cn(C)c4ncccc34)cs2)c2cc(F)ccc21 | 43.3% | 68.8% | 57% | 53.7% | 15.8% | 72.4% | -0.482% (active) | 38.1% | 45.9% | 31.3% | 57.4% | 16% | 47.1% | 30.8% | 52.2% | 16.3% | 26.6% | 61.7% | 17.2% | – |
| CN(C)c1ccc(N=C2C=CC(=O)C=C2)cc1 | 84.5% | 95.1% | 75% | 107% | 97.1% | 77.5% | 72% | 102% | 98.4% | 36.3% | 112% | 64.2% | 46.4% | – | 101% | 95.1% | 65% | 119% | 95.6% | 85.8% |
| O=C(N/N=C\c1c(O)ccc2ccccc12)C1CC1 | 36.4% | 79.6% | 33.7% | 55.8% | 32.9% | 43.1% | 11.6% | 58.4% | 49.6% | 96.3% | 69.1% | 34% | 38.5% | 50.4% | 42.3% | 30% | 33.2% | 11.2% | 39.9% | – |
| COC1=C(Br)C(=O)C(OC)=C(Br)C1=O | 105% | 102% | 98.1% | 111% | 106% | 153% | 86.3% | 102% | 103% | 110% | 109% | 31.7% | – | 119% | 111% | 111% | 108% | 94.4% | 105% | 102% |
| CC1=CC(=O)N(c2cccc3c(N4C(=O)C=C(C)C4=O)cccc23)C1=O | 79.4% | 100% | 102% | 100% | 113% | 78.6% | -74.6% (active) | 96.5% | 96.3% | -45.6% (active) | 72.3% | 6.92% (active) | 107% | -10.7% (active) | 106% | 121% | 32.7% | 82.4% | 96.2% | – |
| Cn1cc(-c2nc(-c3c[nH]c4ncccc34)cs2)c2cc(F)ccc21 | 40.8% | 62.3% | 35.1% | 65.3% | 24.6% | 13.3% | 22% | 36.3% | 41.3% | 49.4% | 64.4% | 6.15% (active) | 20% | 43.8% | 44.4% | 19.9% | 53.9% | 53.3% | 20.5% | – |
| NC(=O)[C@@H]1CC2CCC1C2 (stereo partly drawn) | 113% | 103% | 110% | 103% | 97.2% | 71.1% | 108% | 110% | 101% | 107% | 50.4% | 45.5% | 123% | 110% | – | – | 91.9% | 111% | 118% | 101% |
| CN(C)c1ccc(N)c2ccccc12 | -79.6% (active) | 47% | 58.7% | 74.1% | 52.5% | 105% | 80.1% | 49.5% | 87.1% | 19.6% | -96.4% (active) | 48.4% | – | 111% | 77% | 43.4% | 38.4% | -2.3% (active) | -94.9% (active) | -85.5% (active) |
| O=[N+]([O-])c1cccc(/C=N\Nc2ccccc2)c1 | 88.5% | 70.1% | 81.1% | 84% | 77.1% | 66% | 54.9% | 67.4% | 74.4% | 85.4% | 80.2% | 16.6% | 55.7% | 101% | 62.5% | 49.2% | 96.7% | 95.3% | 33.7% | – |
| CN(C)c1ccc(C(=O)c2ccc(N(C)C)c(N)c2)cc1N | 40% | 75.6% | 49.3% | 53% | 13.5% | 91% | 49.2% | 56% | 42.4% | 21.3% | 6.99% (active) | 21.4% | 55.8% | – | 43.6% | 21.9% | 3.19% (active) | 77.3% | 13% | 34.2% |
